These results are taken from PubChem BioAssay (NCI).

The panel holds about 83,000 compounds, 20% with a hit somewhere; the sample as a whole holds those more often.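 Results are percent growth after 48 hours of single-concentration exposure. 100 means growth as in untreated cells, lower positive values show inhibition; negative values down to -100 show cell death.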 Unmarked numbers belong to inactive results. Activity calls are given as the source filed them. Rule for the calls: active = growth percent below 10; inactive = the rest.

What all share (experiment): NCI-60 one-dose screen, 48 h (100 = growth as untreated, 0 = no growth, -100 = all killed)
Holding throughout (details): 10 µM unless noted

Test [1] relates to NCI-H23 lung.
The test system of test [2] is NCI-H226 lung.
Test [3] has as its system NCI-H322M lung.
Test [4] deals with HOP-62 NSCLC.
The test system of test [5] is NCI-H460 lung.
In test [6] the test system is HOP-92 NSCLC.
The test system of test [7] is NCI-H522 lung.
The test system of test [8] is A549/ATCC NSCLC.
Test [9] has as its system 786-0 renal.
Test [10] deals with COLO 205 colon.
For test [11], the system named is DU-145 prostate.
The test system of test [12] is K-562 leukemia.
For test [13], the system named is MALME-3M melanoma.
Test [14] concerns MDA-MB-231 breast.
For test [15], the system named is RXF 393 renal.
Test [16] concerns SF-268 CNS.
Test [17] has as its system SF-295 CNS.
In test [18] the test system is SF-539 CNS.
Test [19] has as its system UACC-257 melanoma.
Test [20] relates to M14 melanoma.

On to `CSc1ncccc1C(=O)OCC(=O)Nc1oc(C)c2c(C)n[nH]c(=O)c12`, for which the growth in [1] was 99.3%; in [2] it was 86.3%; in [3], 104%; in test [4] it was 105%; in test [5], 108%; in test [6], 73.4%. The growth was 84.2% in test [7]; 103% in [8]; 91.6% in [9]; 122% in [10]; 103% in test [11]; 87.8% in test [12]. In addition, the growth in test [13] is 106%; in test [14] it was 109%; in test [15], 92.1%; in test [16], 105%; in test [17], 95%; in test [18] it was 99.7%. For the same compound, the growth in [19] is 103%; in [20] it was 110%.
As to `CCC12CCC[N+]3([O-])CCC4(C(=Nc5ccccc54)C(O)(C(=O)OC)C1)C23` (stereo not given), the growth in test [1] was 101%; in test [2], 106%; in test [3], 103%; in [4], 94.5%; in test [5], 111%; in [6] it was 94.4%. Also, the growth in test [7] was 115%; in test [8], 114%; in test [9] it was 106%; in test [10] it was 118%; in [11], 103%; in test [12], 109%. Further, the growth was 104% in [13]; 103% in test [14]; 113% in [15]; 96.2% in test [16]; 102% in test [17]; 103% in [18]. The values for the growth in test [19] and in test [20] were 115% and 96.7%, respectively.
As for `COc1cc(C(=O)N2N=C(c3ccc(S(C)(=O)=O)cc3)CC2c2ccco2)cc(OC)c1OC` (stereo not given), the growth in [1] was 76.9%; in test [2], 77.4%; in [3] it was 95%; in test [4], 67.3%; in test [5] it was 58.2%; in [6] it was 39.8%. In addition, the growth is 11.9% in [7]; 58.2% in test [8]; 75.1% in test [9]; 69.8% in test [10]; 82.5% in test [11]; 73.2% in test [12]. For the same compound, the growth was 61.7% in test [13]; 66.4% in test [14]; 66.4% in [15]; 87.6% in test [16]; 42.9% in test [17]; 79.1% in test [18]. The results for the growth in test [19] and in test [20] were 80.6% and 65.2%, respectively.
For `C/C(=C\C(=O)c1ccc(Cl)cc1)c1ccc(Cl)cc1`, the growth was 83.9% in [1]; 90.9% in test [2]; 84.9% in [3]; 88.1% in [4]; 100% in test [5]; 72.8% in [6]. For the same compound, the growth in test [7] was 87.8%; in test [8] it was 95.2%; in test [9], 108%; in [10], 97.5%; in test [11], 113%; in test [12] it was 106%. Besides, the growth is 97.5% in test [13]; 89.8% in test [14]; 106% in test [15]; 96.4% in test [16]; 109% in test [17]; 104% in test [18]. Moreover, the growth in test [19] is 98.4%; in [20], 104%.
Turning to `Cc1cc(O)c(C2=NN(c3ccc(S(N)(=O)=O)cc3)C(c3ccccc3O)C2)cc1Cl` (stereo not given), the growth in test [1] is -19.9% (active); in test [2], 0.355% (active); in [3], 46.8%; in [4] it was -3.51% (active); in [5], -47.9% (active); in [6] it was 5.49% (active). In addition, the growth was -56.8% (active) in test [7]; 3.15% (active) in test [8]; -55.7% (active) in test [9]; -94.4% (active) in [10]; 1.2% (active) in [11]; -36.6% (active) in [12]. Moreover, the growth in test [13] is 21.8%; in test [14], 4.16% (active); in [15], -10.3% (active); in [16], 10.8%; in [17], 58.5%; in test [18], -21.2% (active). Besides, the figures for the growth in test [19] and in [20] were 66.5% and -68.5% (active), respectively.
In the case of `NC1CCN(c2nc(Nc3cccc(C(F)(F)F)c3)c3c(=O)[nH]ccc3n2)CC1`, the growth was -58.9% (active) in test [1]; -62.5% (active) in [2]; -12.7% (active) in test [3]; -58.8% (active) in test [4]; -59.1% (active) in test [5]; -61.5% (active) in test [6]. The growth in test [7] is -85.3% (active); in [8], -52.2% (active); in test [9] it was -97.7% (active); in [10] it was -61.1% (active); in test [11] it was 7.32% (active); in test [12], -48.7% (active). For the same compound, the growth in test [13] is -64.1% (active); in test [14] it was -62% (active); in test [15], -93.6% (active); in [16], -46.2% (active); in test [17], -56.7% (active); in [18] it was -96.5% (active). The growth in [19] is -74.6% (active); in test [20] it was -95.2% (active).
Consider `Cc1cc(-c2cc(C)c(N)cc2C)c(C)cc1N`, for which the growth in test [1] was 101%; in test [2], 103%; in [3] it was 118%; in test [4] it was 93.1%; in test [5] it was 113%; in test [6] it was 45.9%. Besides, the growth is 86.1% in [7]; 107% in test [8]; 84.1% in test [9]; 99.2% in test [10]; 121% in test [11]; 54.7% in test [12]. Further, the growth was 84.2% in test [13]; 82.8% in [14]; 111% in test [15]; 95.9% in test [16]; 84.1% in [17]; 97.5% in test [18]. Moreover, the values for the growth in test [19] and in [20] were 90.5% and 65.6%, respectively.
For the compound `COc1cc2cc(Oc3ccc(NC(=O)Nc4ccc(Cl)c(Cl)c4)cc3)c(C)nc2cc1OCCN1CCOCC1`, the growth in test [1] is 58.9%; in test [2], 57.7%; in test [3], 105%; in [4], 105%; in [5], 91.8%; in test [6] it was 76.8%. Besides, the growth in test [7] is 67.5%; in test [8], 76.7%; in test [9] it was 91.5%; in test [10], 104%; in [11], 99.6%; in [12], 39.2%. For the same compound, the growth in test [13] was 92.2%; in test [14] it was 97.1%; in test [15], 84%; in [16] it was 94.3%; in test [17] it was 80.1%; in test [18] it was 93.6%. Also, the growth is 74.3% in test [19] and 101% in test [20].
